In general, AC50 refers to the concentration at which the activity in the assay is half-maximal.

Here are results for 36 compounds from PubChem BioAssay (EPA / NIEHS).

Inconclusive results are not listed. Active and inactive are the calls of the source. How the source made its calls: active means hit-call score of the fitted dose curve at least 0.9, where 1 is the maximum; inconclusive means response in the unintended direction; inactive means score below 0.9.

The first experiment in a line: Tanguay_ZF_120hpf_PIG_legacy: (Legacy) Oregon State University Tanguay Lab 120 Hour Post-fertilization zebrafish Assay for Pigmentation Malformation (AID 2283650). The method in brief:
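Brightfield scoring of pigmentation malformation at 120 hpf, recorded as binary present/absent per larva. Exposure: dechorionated 5D wild-type embryos, one per well, static from 6 hpf at 28C, final DMSO 0.64% (vol/vol). Dead embryos not scored.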
With `Nc1c(Cl)c(Cl)nc(C(=O)O)c1Cl`, the outcome was inactive.
As for `O=C(Nc1ccccc1-c1ccc(Cl)cc1)c1cccnc1Cl`, the compound was called inactive.
`COP(=S)(OC)SCn1nnc2ccccc2c1=O`: the compound was classed as inactive.
Regarding `CCNP(=S)(OC)O/C(C)=C/C(=O)OC(C)C` (centres undefined), the compound was classed as inactive.
The same measure, in the same setting: the same measure for `CCCCC(O)(Cn1cncn1)c1ccc(Cl)cc1Cl` (centres undefined): “inactive”; for `CCCCOCN(C(=O)CCl)c1c(CC)cccc1CC`: “inactive”.
Regarding `COC(=O)NC(=S)Nc1ccccc1NC(=S)NC(=O)OC`, the outcome was inactive.
On the same count and under the same terms, to `COCC(=O)N(c1c(C)cccc1C)C(C)C(=O)OC` (centres undefined) belongs “inactive”; to `Nc1c(Cl)c(F)nc(OCC(=O)O)c1Cl`, “inactive”; to `CCOc1nc(C(Cl)(Cl)Cl)ns1`, “inactive”.
Regarding `CN=C=S`, the compound was called inactive.
Turning to `CC(C)C1(C)N=C(c2ncccc2C(=O)O)NC1=O` (centres undefined), the result was inactive.
Take `CC(C)N1C(=O)N(c2ccccc2)CSC1=NC(C)(C)C`: the outcome was inactive.
On to `Cc1cnc(C2=NC(C)(C(C)C)C(=O)N2)c(C(=O)O)c1` (centres undefined), for which the outcome was inactive.
On the same count and under the same terms, the same measure for `C=CCOC(=O)C(C)(C)OC(=O)c1cc(-n2c(=O)cc(C(F)(F)F)n(C)c2=O)ccc1Cl`: “inactive”; for `CCN(CC)c1nc(C)cc(OP(=S)(OC)OC)n1`: “inactive”.
Regarding `COC(=O)N(C(=O)N1CO[C@@]2(C(=O)OC)Cc3cc(Cl)ccc3C2=N1)c1ccc(OC(F)(F)F)cc1`, the compound was called inactive.
On the same count and under the same terms, to `O=c1n(Cl)c(=O)n(Cl)c(=O)n1Cl` belongs “inactive”; to `Cc1ccc(N=CN(C)C=Nc2ccc(C)cc2C)c(C)c1`, “inactive”; to `OC(c1ccc(Cl)cc1)(c1ccc(Cl)cc1)C(Cl)(Cl)Cl`, “inactive”.
For `CC(C)=CC1C(C(=O)OCc2coc(Cc3ccccc3)c2)C1(C)C` (centres undefined), the result was inactive.
As for `C=C(C)CN(CC)c1c([N+](=O)[O-])cc(C(F)(F)F)cc1[N+](=O)[O-]`, the outcome was inactive.
As to `O=C(O)c1c(Cl)ccc2cc(Cl)cnc12`, the outcome was inactive.
For the compound `COC(=O)NS(=O)(=O)c1ccc(N)cc1`, the compound was called inactive.

The nature of a further experiment: Tanguay_ZF_120hpf_CIRC_legacy: (Legacy) Oregon State University Tanguay Lab 120 Hour Post-fertilization zebrafish Assay for Circulatory Malformation (AID 2283651). The essentials:
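Binary circulatory malformation call at 120 hpf by brightfield imaging of zebrafish larvae; chorion removed at 4 hpf, static exposure from 6 hpf in sealed dark plates at 28C, final DMSO 0.64%; non-mortality endpoints skipped if embryo died.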
As for `Nc1c(Cl)c(Cl)nc(C(=O)O)c1Cl`, the outcome was inactive.
As for `O=C(Nc1ccccc1-c1ccc(Cl)cc1)c1cccnc1Cl`, the call was inactive.
As to `COP(=S)(OC)SCn1nnc2ccccc2c1=O`, the result was inactive.
Turning to `CCNP(=S)(OC)O/C(C)=C/C(=O)OC(C)C` (centres undefined), the call was inactive.
As to `CCCCC(O)(Cn1cncn1)c1ccc(Cl)cc1Cl` (centres undefined), the compound was classed as inactive.
Take `CO/N=C(/C1=NOCCO1)c1ccccc1Oc1ncnc(Oc2ccccc2Cl)c1F`: the outcome was inactive.
Consider `CNC(=O)Oc1cccc2ccccc12`, for which the outcome was inactive.
`COCC(=O)N(c1c(C)cccc1C)C(C)C(=O)OC` (centres undefined): the outcome was inactive.
With `Nc1c(Cl)c(F)nc(OCC(=O)O)c1Cl`, the compound was called inactive.
For the compound `CSC(=O)c1c(C(F)F)nc(C(F)(F)F)c(C(=O)SC)c1CC(C)C`, the call was inactive.
Regarding `Clc1nc(Cl)nc(Nc2ccccc2Cl)n1`, the compound was classed as inactive.
On the same count and under the same terms, the same measure for `CC1(C)CCC(=Cc2ccc(Cl)cc2)C1(O)Cn1cncn1` (centres undefined): “inactive”; for `CN=C=S`: “inactive”.
As to `CN/C(=N\[N+](=O)[O-])NCc1cnc(Cl)s1`, the result was inactive.
Consider `Cc1cnc(C2=NC(C)(C(C)C)C(=O)N2)c(C(=O)O)c1` (centres undefined), for which the compound was called inactive.
Take `C=CCOC(=O)C(C)(C)OC(=O)c1cc(-n2c(=O)cc(C(F)(F)F)n(C)c2=O)ccc1Cl`: the outcome was inactive.
In the case of `CC(C)Nc1nc(Cl)nc(NC(C)C)n1`, the compound was classed as inactive.
Consider `CCOC(=O)C(C)OC(=O)c1cc(Oc2ccc(C(F)(F)F)cc2Cl)ccc1[N+](=O)[O-]` (centres undefined), for which the call was inactive.
On to `COC(=O)N(C(=O)N1CO[C@@]2(C(=O)OC)Cc3cc(Cl)ccc3C2=N1)c1ccc(OC(F)(F)F)cc1`, for which the result was inactive.
In the case of `O=c1n(Cl)c(=O)n(Cl)c(=O)n1Cl`, the result was inactive.
As to `Clc1cccc(C(Cl)(Cl)Cl)n1`, the compound was called inactive.
`OC(c1ccc(Cl)cc1)(c1ccc(Cl)cc1)C(Cl)(Cl)Cl`: the outcome was inactive.
Still for that read-out and setting: to `CC(C)=CC1C(C(=O)OCc2coc(Cc3ccccc3)c2)C1(C)C` (centres undefined) belongs “inactive”.
Consider `C=C(C)CN(CC)c1c([N+](=O)[O-])cc(C(F)(F)F)cc1[N+](=O)[O-]`, for which the compound was called inactive.
For `CC(C)N1C(=O)c2ccccc2NS1(=O)=O`, the result was inactive.
Turning to `CCNC(=O)NC(=O)C(C#N)=NOC`, the compound was called inactive.

The nature of another experiment: Tanguay_ZF_120hpf_SWIM_legacy: (Legacy) Oregon State University Tanguay Lab 120 Hour Post-fertilization zebrafish Assay for Swim Bladder Malformation (AID 2283654).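 Further: swim bladder malformation in each larva scored yes or no under brightfield.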 The method in brief: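 Tropical 5D embryos dechorionated at 4 hpf; 1 embryo/well from 6 hpf; static, sealed, dark exposure at 28C until 120 hpf; final DMSO 0.64%; 5uM trimethyltin chloride positive control; swim bladder defect recorded yes/no; dead embryos not scored.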
Consider `CCOc1cc(C(C)(C)C)ccc1C1COC(c2c(F)cccc2F)=N1` (centres undefined), for which the result was inactive.
As to `O=C(Nc1ccccc1-c1ccc(Cl)cc1)c1cccnc1Cl`, the compound was called inactive.
Take `COP(=S)(OC)SCn1nnc2ccccc2c1=O`: the compound was called inactive.
In the case of `CCNP(=S)(OC)O/C(C)=C/C(=O)OC(C)C` (centres undefined), the call was inactive.
`CCCCC(O)(Cn1cncn1)c1ccc(Cl)cc1Cl` (centres undefined): the call was inactive.
On to `COC(=O)NC(=S)Nc1ccccc1NC(=S)NC(=O)OC`, for which the call was inactive.
As to `CNC(=O)Oc1cccc2ccccc12`, the compound was called inactive.
For `COCC(=O)N(c1c(C)cccc1C)C(C)C(=O)OC` (centres undefined), the result was inactive.
`CSC(=O)c1c(C(F)F)nc(C(F)(F)F)c(C(=O)SC)c1CC(C)C`: the compound was classed as inactive.
Turning to `CCOc1nc(C(Cl)(Cl)Cl)ns1`, the compound was classed as inactive.
On to `CC1(C)CCC(=Cc2ccc(Cl)cc2)C1(O)Cn1cncn1` (centres undefined), for which the call was inactive.
In the case of `CN=C=S`, the result was inactive.
Still for that read-out and setting: the same measure for `CC(C)N1C(=O)N(c2ccccc2)CSC1=NC(C)(C)C`: “inactive”; for `CN/C(=N\[N+](=O)[O-])NCc1cnc(Cl)s1`: “inactive”.
Turning to `Cc1cnc(C2=NC(C)(C(C)C)C(=O)N2)c(C(=O)O)c1` (centres undefined), the compound was classed as inactive.
Regarding `CCN(CC)c1nc(C)cc(OP(=S)(OC)OC)n1`, the compound was classed as inactive.
Regarding `CC(C)Nc1nc(Cl)nc(NC(C)C)n1`, the call was inactive.
In the case of `CCOC(=O)C(C)OC(=O)c1cc(Oc2ccc(C(F)(F)F)cc2Cl)ccc1[N+](=O)[O-]` (centres undefined), the compound was called inactive.
Turning to `COC(=O)N(C(=O)N1CO[C@@]2(C(=O)OC)Cc3cc(Cl)ccc3C2=N1)c1ccc(OC(F)(F)F)cc1`, the result was inactive.
Same read-out and setting: the same measure for `O=c1n(Cl)c(=O)n(Cl)c(=O)n1Cl`: “inactive”; for `Cc1ccc(N=CN(C)C=Nc2ccc(C)cc2C)c(C)c1`: “inactive”.
For `Clc1cccc(C(Cl)(Cl)Cl)n1`, the outcome was inactive.
On the same count and under the same terms, to `OC(c1ccc(Cl)cc1)(c1ccc(Cl)cc1)C(Cl)(Cl)Cl` belongs “inactive”; to `CC(C)=CC1C(C(=O)OCc2coc(Cc3ccccc3)c2)C1(C)C` (centres undefined), “inactive”.
On to `C=C(C)CN(CC)c1c([N+](=O)[O-])cc(C(F)(F)F)cc1[N+](=O)[O-]`, for which the call was inactive.
On the same count and under the same terms, to `O=C(O)c1c(Cl)ccc2cc(Cl)cnc12` belongs “inactive”.
Regarding `CC(C)N1C(=O)c2ccccc2NS1(=O)=O`, the result was inactive.
Consider `CCNC(=O)NC(=O)C(C#N)=NOC`, for which the AC50 was 53.2 µM (active).
For `COC(=O)NS(=O)(=O)c1ccc(N)cc1`, the result was inactive.
